Values joined by “and” are separate entries in the source; they are usually repeats but may differ in a detail not shown here. Equal values may be shown once. Records with an inconclusive call do not appear. Active and inactive are the calls of the source. The call rests on the fitted dose curve; in most records, active means well fitted inhibition curve with a large enough effect; inconclusive means small, poorly fitted or top-dose-only effect; inactive means flat fitted curve, though single readings scatter.
Each molecule was assayed on KB-3-1 (assay: Cytotoxic Profiling of Annotated Libraries Using Quantitative High-Throughput Screening (AID 1296008; further: nearly all actives have a fitted effect of over 60% in size)). Details: Five cell lines viability, CellTiter-Glo ATP luminescence, 48-72 h; max response: stronger effect = lower value.
Procedure, shortened: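 Cells exposed to compounds for 48 or 72 hr at 37 degrees Celsius. Viability read as ATP-coupled luminescence with CellTiter-Glo after 10 min at room temperature.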
CC(=O)[C@@]1(O)CC[C@H]2[C@@H]3C=C(Cl)C4=CC(=O)[C@@H]5C[C@@H]5[C@]4(C)[C@H]3CC[C@@]21C was tested, and the max response was 1.37% (inactive).
For Cc1ncc(C[n+]2csc(CCOP(=O)(O)O)c2C)c(N)n1, the max response was -2.14% (inactive).
For CCCCCCCCCC(=O)NO, the max response was -3.47% (inactive) and -15% (inactive).
With CCCCC(O)c1ccccc1 (stereo unspecified) the max response was 6.09% (inactive).
CO[C@@]1(NC(=O)C2SC(=C(C(N)=O)C(=O)O)S2)C(=O)N2C(C(=O)O)=C(CSc3nnnn3C)CS[C@@H]21 (stereo partly specified) was tested, and the max response was 1.97% (inactive).
For COc1cc2c(cc1OC)[C@@H](Cc1cc(OC)c(OC)c(OC)c1)[N+](C)(CCCOC(=O)CC/C=C/CCC(=O)OCCC[N+]1(C)CCc3cc(OC)c(OC)cc3[C@H]1Cc1cc(OC)c(OC)c(OC)c1)CC2 (stereo partly specified), the max response was -6.45% (inactive) and -2.94% (inactive).

Source: PubChem BioAssay (NCATS)
On the % scale 0 is the no-effect control and ±100 the full control effect.
